From PubChem
A selection: hits, their analogues and other compounds. The true share with any hit is near 10%.
MCF10A rereplic: inducers of DNA re-replication in MCF 10A breast cells; actives 2.9% (n = 350,000); AID 624296; MCF 10A DNA re-replication, Hoechst nuclear intensity, 48 h; Potency, µM (top dose mostly 46.1 µM), inactives show at the top dose activity, positive = re-replication, actives largely listed as activators; note: % of control where 0% means no effect; nearly all actives have a fitted effect of over 50% in size
ELG1 DNA repair: inhibitors of ELG1-dependent DNA repair in HEK293T cells; AID 504467; HEK293T ELG1-luciferase reporter, luminescence, 16 h; DNA damage induced by 5-fluorouridine; Potency, µM (doses to about 46.1 µM), without a hit: at the top dose activity change, negative = inhibition, most hits filed as inhibitors; actives 2.3% (n = 330,000); note: % is set by controls: 0 for no effect and ±100 for the full control effect; nearly all actives have a fitted effect of over 55% in size
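Reporter activity after DNA damage by 5-fluorouridine is monitored. Compound-treated cells incubate 16 hr at 37 °C, then ONE-Glo is added for 30 min before luminescence reading.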
RORg inh: blocks mouse ROR gamma transcriptional activity; P51450; Drosophila S2 Gal4-RORgamma UAS-luciferase reporter, 20 h; Potency, µM (titrated, usually from 53.6 µM), inactives show top-dose activity change, negative = inhibition, usual class: inhibitors; actives 5.4% (n = 310,000); AID 2551; note: % is set by controls: 0 for no effect and ±100 for the full control effect; nearly all actives have a fitted effect of over 60% in size
Target sequence (P51450 whole entry, looked up, the tested form may be a part): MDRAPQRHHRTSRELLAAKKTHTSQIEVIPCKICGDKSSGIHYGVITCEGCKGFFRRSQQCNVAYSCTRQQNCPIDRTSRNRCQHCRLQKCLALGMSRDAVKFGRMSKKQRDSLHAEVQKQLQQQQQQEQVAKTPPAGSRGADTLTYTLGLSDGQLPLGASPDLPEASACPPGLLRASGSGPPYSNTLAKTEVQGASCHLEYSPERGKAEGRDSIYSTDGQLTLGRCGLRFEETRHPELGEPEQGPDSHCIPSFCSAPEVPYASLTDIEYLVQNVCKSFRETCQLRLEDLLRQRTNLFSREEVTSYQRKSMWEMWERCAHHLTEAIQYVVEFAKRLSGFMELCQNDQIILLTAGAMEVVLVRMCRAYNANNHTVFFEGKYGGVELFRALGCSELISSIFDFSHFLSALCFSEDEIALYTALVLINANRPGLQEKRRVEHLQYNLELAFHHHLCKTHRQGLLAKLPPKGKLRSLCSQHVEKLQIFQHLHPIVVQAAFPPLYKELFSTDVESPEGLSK
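Using a luciferase readout, inhibitors were identified by reduced reporter activity in Drosophila cells coexpressing a copper-inducible Gal4–ROR gamma fusion and UAS-driven Photinus luciferase, incubated 20 hr after 700 uM copper sulfate.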
SW480 rereplic: DNA re-replication induction in SW480 cells. SW480 DNA re-replication, Hoechst DNA content imaging, 48 h. Potency, µM (series often up to 46.1 µM), inactives show at the top dose re-replication activation, usual class: activators. actives 1.8% (n = 340,000). AID 624297; note: % of control where 0% means no effect; nearly all actives have a fitted effect of over 55% in size
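Compounds, transferred as 23 nL by pin tool, were incubated with cells for 48 hr; DNA content per nucleus was then quantified by Hoechst staining and fluorescence plate imaging.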
VP16 counter: counter-screen for ROR gamma inhibitors: Gal4-VP16 reporter. actives 3.5% (n = 310,000). AID 2546. Drosophila S2 Gal4-VP16 UAS-luciferase, luminescence, 20 h. Potency, µM (highest dose often 53.6 µM), inactives show top-dose activity, negative = inhibition, actives largely listed as inhibitors;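 note: Gal4-VP16 expression switched on by copper sulfate through the metallothionein promoter; % is set by controls: 0 for no effect and ±100 for the full control effect; nearly all actives have a fitted effect of over 50% in size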
The depositor's hits bear a star; ? = inconclusive; nt = no result shown; [ ] = another dose, or the depositor's remark. Calls come from the whole dose curve; as a rule, active = well fitted curve in the direction sought with a large enough effect; inconclusive = small, poorly fitted or top-dose-only effect, or another doubt; inactive = no such curve, though single readings can be large; an effect the other way counts as inactive or inconclusive. Potency is the fitted concentration of half-maximal effect.

SMILES | MCF10A rereplic | ELG1 DNA repair | RORg inh | SW480 rereplic | VP16 counter
Oc1oc(-c2ccccc2)nc1C=Nc1ccccc1 | -5% | ? | -15% | 0% | ?
CC(C)NC(=S)N/N=C/c1sc(N2CCCCC2)nc1-c1cccs1 | ? | ? | 1.4µM* | 17% | ?
COc1ccc(COC(=O)C2CCN(C(=O)c3ccc(Cl)cc3)CC2)cc1F | 15µM* | -24% | nt | 2% | nt
CCOC(=O)Cc1csc(NC(=O)c2ccc(C)c(S(=O)(=O)N3CCOCC3)c2)n1 | -5% | ? | nt | -6% | nt
Cc1nc(Nc2ccc(S(=O)(=O)N3CCCCC3C)cc2)c2nnn(Cc3ccccc3)c2n1 (centres undefined) | -33% | 7.3µM* | 17% | 5% | -14%
C/C(=N\NC(=O)c1ccccc1)c1nc2ccccc2n1C | 7% | -22% | 1.6µM* | 13µM* | 3.2µM*
CNC(=O)c1ccc(S(=O)(=O)c2ccc(Cl)cc2)c(NC(C)=O)c1 | -5% | -4% | 17% | -6% | 1%
Cc1ccsc1C(=O)Nc1nccs1 | -5% | ? | 11µM* | 7% | ?
C[C@H](NC(=O)c1nc[nH]c1C(=O)N[C@@H](C)C(=O)OCc1ccccc1)C(=O)OCc1ccccc1 | 2% | ? | 13µM* | -15% | ?
O=C1CN(C(=O)CNC(=O)c2ccc(Cl)cc2Cl)CCN1 | 4% | 1% | -24% | -1% | 3%
COc1cc(/C=C/c2ccc3cccc(O)c3n2)c(Br)cc1O | nt | ? | 2.8µM* | nt | ?
COC(=O)c1c(C)c2c(C)cc3ccccn3c-2c1C(=O)OC | -1% | -12% | 1% | 2% | 5%
Nc1nc(Cl)nc(N(c2ccccc2)c2ccccc2)n1 | 13% | ? | -1% | -5% | 5%
Cn1c(OCc2cccnc2)nc2c1c(=O)n(Cc1ccccc1)c(=O)n2C | 30% | -10% | 11µM* | 3% | 6.3µM*
Cc1ccc2c(C)nc(Nc3nc(CSc4nnnn4-c4ccccc4)cc(=O)[nH]3)nc2c1 | ? | 8.2µM* | -23% | ? | ?
COc1ccc(CCNCC(=O)N2C(C)CCCC2C)cc1OC (centres undefined) | -2% | -1% | -19% | ? | -3%
O=C(CCc1ccccc1)NNC(=S)NC(=O)c1ccc(Cl)cc1 | 21% | 1% | 13µM* | -2% | 11µM*
Cc1[nH]c(=O)[nH]c(=O)c1S(=O)(=O)N1c2ccc(F)cc2CCC1C (centres undefined) | 14% | 19% | -27% | -13% | -16%
COc1ccc2c(c1)[nH]c1c(N3CCSCC3)ncnc12 | ? | 9.2µM* | ? | -6% | ?
CC1(C)CC(=O)C(C=Nc2ccc(NC3=C(C#N)C(=O)CC(C)(C)C3)cc2)=C(O)C1 | 6% | -12% | 1% | -16% | 5%
O=C(NCC1CCCO1)c1cc2cc(Cl)ccc2[nH]1 (centres undefined) | 2% | ? | nt | -1%[9.22 µM] | nt
O=C1NC[C@H](Cc2ccccc2)N(CC2CCCCC2)C1=O | 1% | 2% | 2% | -10% | 6%
O=C1/C(=C/c2ccncc2)SC(=S)N1N1CCOCC1 | 2% | 19% | -28% | -9% | ?
COc1cccc2c1cc1c(=O)n(CC(=O)NCc3ccccn3)nc(C)n12 | 0% | 8% | 1% | -8% | -3%
Cn1c(-c2sc3cc(C(F)(F)F)cnc3c2-c2cccs2)n[nH]c1=S | -1% | 4% | 2.8µM* | -25% | -7%
O=C(NC(=S)NCc1ccco1)c1ccc(Br)cc1 | 7% | 9% | 14µM* | -3% | 16µM*
CC(/C=N/N1CCN(c2ccccc2)CC1)=C\c1ccccc1 | 2% | ? | 16% | -2% | 4%
